test system: VDR:RXRa (NR concentration 270 nM, RXRa partner concentration 90 nM); experiment: PBM binding z-score (relative to random genomic background probes); higher = stronger binding; sequences stand for … in GC…GCGATTGACAGCGTAGAATGAAGG
Method: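 Protein-binding microarray (Agilent 4x180K custom design, double-stranded 60-nt probes: 5' GC cap, 34-nt variable region, 24-nt constant primer region; full probe sequence given). Purified or IVT nuclear receptor:RXRα heterodimers (3:1 NR:RXRα, mostly 270:90 nM) or homodimers were incubated for 1 h in PBS with 2% milk and no ligand, then detected with Alexa488 antibodies. Fluorescence from o1-orientation probes (~5 replicates averaged) was converted to z-scores against 500 random hg19 background probes. Variable regions are seed direct-repeat (DR0–DR5) sites, all their single-nucleotide variants and half-site ablations.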

Row | Sequence | PBM binding z-score
1 | CCTGCTAGGTCAATGGTCTGCTAAAGCAGCTCGC | 0.867
2 | TCTTGTAGATCAATAGAGGTTCAGAAAGTGCGCT | 1.65
3 | CCGACTGGGGCATAAGGTTAACATAAGCCAGCCC | 0.684
4 | TGTCTAAGTTCAAAGGTAACGTAAGTATCCACAC | 4.6
5 | GGAACGAGGGTAAAGTTGATAGCATCTGTCGACG | 0.137
6 | AGTCTAAGTTCATCTAGGTAACGTAAGATATGCT | 4.65
7 | TCTTGTCGATCAAAGGTTAAGAAAGCCGAAGCCT | 1.27
8 | ATATTTAGGTTACATCCGGGTCATTCAGGCTATG | 4.13
9 | CGAACTAGGTCATCCAGGACTGTGAATACATTGA | 2.81
10 | CGAACTAGGTCAAGGATAGTGAATCTCCGCACGC | 1.19
11 | GCAGACAGGTGAAACGCATGTAACTCAGGGTGGC | -0.601
12 | CCTAGCACGCCAATCTGGGTCACTCAAGGCTTGA | 0.379
13 | TAGTCTAGGTCATGCGGGCCAGTATAGTGTCGGC | 2.86
14 | TCGAGTAGGTTAAGGGCATTCAGAATGGCGTCGA | 0.959
15 | CCGACTGGGGCAGAAACGTTACCATACCATCCGG | -0.901
16 | CCTTACGGGTCACTGACAGTTTATAGCATTTGGA | 4.21
17 | CGTACAAGGTCAATGCTAGGTCAGTGAAAGCATT | 5.24
18 | TCTAGGAGGCCAGAGGGTCACTCAAGAGGTACGG | 1.68
19 | ACTAGCAGGCCAAGGGTCACTCAAGATTAGTCCG | 2.61
20 | TAGCCTAGGTCATTGGCCCAGTATAGTACGCATC | 2.09

Row | Sequence | PBM binding z-score
21 | AGAACGAGGGCAATGAATTGATAGCACGGGTGGC | 0.305
22 | CGTCCAAGGTCAATGATAGGTCAGTGAAAGCATT | 5.02
23 | CAAACTAGGTTAAGGTCAAAGTCGGTTTGTGCCA | 4.8
24 | CCTCGGAGGACAGAAGGTGAGAGCTGTCCGCTTT | -0.483
25 | CCTACTGGGCCAAGGTCATTCATCAGTCAAAGCA | 3.55
26 | ATCTCTAGGTAACAATTTCAGTGAAAGAGAGGAC | 0.483
27 | AGAATGAGGTTATTAAGATCAGCGAATTGCGGTC | 2.57
28 | CCGACTGGGGCATAAGGTTACCATCAGCCAGCCC | -0.0341
29 | ACAGACAGGTAAGTGAAGGTAACTCAGCTGGACG | -0.31
30 | ACAGACAGGTGGTGAAGGTAACTCAGGCTATCAT | -0.0297
31 | CGTCCAAGGTCATAGGAGGTCAGTGTAGACAGAT | 6.49
32 | CGAACTAAGTCAGAACAGGACAGTGAAGGATGAT | -0.25
33 | CCTTATGGGTCAAGGTTATAGCACGGGTGGTACG | 2.45
34 | GCTATTAATTGAAAGGGCAACCGAATGATTCTCG | 0.257
35 | ATCTCAAGGTAACCAAGTTCAGTGAATGCCGAAC | 5.03
36 | CGGCAAAGTTCAACTAAGGTAACGTAAAGCACGC | 4.67
37 | CCTTACGGGTCAAGGTTATTGCACGGGTGGTACG | 3.42
38 | GGAACGAGGGCAAAGCTGATAGCATCTGTCGACG | 0.367
39 | TAGCCTAGGTCATTCAGGGGCCAGTAAAGAAAGC | 3.21
40 | CGCACGAGGGCATGAGTTGATAGCAAATGCCGAT | 1.27

Reference: the supplement of paper PMC6555819
